Results: PubChem BioAssay (EPA / NIEHS)
The source made the active and inactive calls. How the source made its calls: active means hit-call score of the fitted dose curve at least 0.9, where 1 is the maximum; inactive means score below 0.9.

Tests used:
[1] = APR_HepG2_CellCycleArrest_24hr: Apredica 24-hour HepG2 Assay for Cell Cycle Arrest (AID 2282905); details: imaging, actives raise or lower the signal;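 further: cell cycle arrest scored as ratio of 2N to 4N nuclear DNA content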
How it was run: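 Cell cycle arrest is scored from nuclear DNA content measured by high-content imaging of Hoechst 33342-stained HepG2 cells following 24-hour treatment at ten concentrations up to 200 uM, with DMSO as baseline.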

[2] = APR_HepG2_CellLoss_24hr: Apredica 24-hour HepG2 Assay for Cell Loss (AID 2282908); details: high-content imaging;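 on AC50: fit in both directions so a hit may be cell loss or gain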
How it was run: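 Cell number is quantified by fluorescence imaging of Hoechst 33342-stained nuclei following dosing at 0.39–200 uM in 0.5% DMSO. Curves are fitted in both directions from the DMSO baseline.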

[3] = APR_HepG2_MicrotubuleCSK_24hr: Apredica 24-hour HepG2 Assay for Microtubule CSK Stabilty (AID 2282909); details: HepG2 microtubule cytoskeleton imaging, actives raise or lower the signal
How it was run: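 Steps: dose HepG2 for 24 h (0.39–200 uM, 0.5% DMSO); fix 30 min in 3.7% formaldehyde at room temperature; permeabilize; stain alpha-tubulin 60 min; image microtubule cytoskeleton at 20x. Signal change fitted in both directions relative to DMSO.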

[4] = APR_HepG2_MitoticArrest_24hr: Apredica 24-hour HepG2 Assay for Mitotic Arrest (AID 2282910); details: high-content imaging, actives raise or lower the signal
How it was run: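 HepG2 cells, 24 h exposure at 0.39-200 uM (10 concentrations, duplicate, 0.5% DMSO). Fixed, stained for phospho-histone H3 with Hoechst; imaged by high-content microscopy, bidirectional fit versus DMSO.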

[5] = APR_HepG2_MitoMembPot_24hr: Apredica 24-hour HepG2 Assay for Mitochondrial Membrane Potential (AID 2282911); details: imaging, actives raise or lower the signal
How it was run: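 HepG2 cells exposed 24 h to 0.39–200 uM compounds in duplicate, 0.5% v/v DMSO final. MitoTracker Red CMXRos 250 nM loaded 30 min before formaldehyde fixation; high-content imaging at 20x, bidirectional fit versus DMSO.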

[6] = APR_HepG2_MitoMass_24hr: Apredica 24-hour HepG2 Assay for Mitochondrial Mass (AID 2282912); details: high-content imaging, actives raise or lower the signal
How it was run: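 The liver line HepG2 was dosed in duplicate across a 0.39–200 uM series, with final DMSO held at 0.5% v/v, and harvested at 24 hr. High-content imaging measured mitochondrial dye staining.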

[7] = APR_HepG2_CellCycleArrest_72hr: Apredica 72-hour HepG2 Assay for Cell Cycle Arrest (AID 2282914); details: high-content imaging, actives raise or lower the signal
How it was run: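 HepG2 cells exposed 72 h in duplicate to 0.39–200 uM compound, 0.5% DMSO final. Formaldehyde-fixed, Hoechst 33342-stained nuclei imaged at 20x, six fields per well; DNA content per valid cell quantified by cell-cycle image analysis, bidirectional fit versus DMSO.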

[8] = APR_HepG2_CellLoss_72hr: Apredica 72-hour HepG2 Assay for Cell Loss (AID 2282915); details: high-content imaging
How it was run: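 HepG2 cells exposed 72 h to compound at 0.39–200 uM (10 concentrations, duplicate) in 0.5% DMSO. Fixed with 3.7% formaldehyde and Hoechst 33342-stained. Imaged at 20x; nuclear count gives cell number, fitted bidirectionally versus DMSO.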

Measured: AC50

O=C(Nc1ccccc1)c1ccccc1I
active: [1] 49.7 µM | [8] 61.8 µM
inactive: all other assays above

CC(C)(C)OOC(C)(C)CCC(C)(C)OOC(C)(C)C
active: [6] 56.5 µM | [7] 55.1 µM | [8] 56.1 µM
inactive: all other assays above

CC(C)(OOC(C)(C)c1ccccc1)c1ccccc1
active: [1] 36.4 µM | [2] 69.6 µM | [3] 77.2 µM | [4] 29.9 µM | [6] 19.6 µM | [8] 44.4 µM
inactive: [5] | [7]

N#CC(Br)Br
inactive: [1] | [5] | [7]
active: [2] 115 µM | [3] 169 µM | [4] 45.4 µM | [6] 86.6 µM | [8] 96.9 µM

CCN(CC)N=O
inactive: all assays above

c1ccc2c(c1)oc1ccccc12
inactive: all assays above

N#CC(Br)(Br)C(N)=O
inactive: all assays above

Nc1ccc([N+](=O)[O-])cc1
inactive: all assays above

Cc1ccc(N)cc1
inactive: all assays above

Cc1cc(N=Nc2ccccc2C)ccc1N
inactive: [3]
active: [1] 100 µM | [2] 70 µM | [4] 87.6 µM | [5] 101 µM | [6] 121 µM | [7] 21.5 µM | [8] 43.1 µM

C=CCc1ccc2c(c1)OCO2
active: [5] 0.0311 µM
inactive: all other assays above

CCOC(=O)[C@]1(c2ccccc2)Oc2ccccc2[C@@H]1N
active: [2] 86.7 µM | [3] 112 µM | [4] 111 µM | [6] 107 µM | [8] 116 µM
inactive: [1] | [5] | [7]

CC(C)COC(=O)c1ccccc1C(=O)OCC(C)C
active: [1] 85.7 µM | [2] 87 µM | [5] 53.7 µM | [6] 108 µM | [7] 76.2 µM | [8] 63.2 µM
inactive: [3] | [4]

CNC(=O)Oc1cccc2c1OC(C)(C)C2
inactive: all assays above

CCN(CC)CCO
inactive: all assays above

Clc1ccccc1Cl
inactive: all assays above

Clc1ccc(Cl)c(Cl)c1
inactive: all assays above

Clc1ccc(C(c2ccc(Cl)cc2)C(Cl)(Cl)Cl)cc1
active: [2] 57.9 µM | [4] 50.1 µM | [5] 30.3 µM | [6] 44.4 µM | [8] 50.5 µM
inactive: [1] | [3] | [7]

CCC[CH2][Sn]([Cl])([CH2]CCC)[CH2]CCC
inactive: [5]
active: [1] 100 µM | [2] 1.12 µM | [3] 0.908 µM | [4] 0.336 µM | [6] 100 µM | [7] 0.0548 µM | [8] 0.574 µM

CCNS(=O)(=O)C(F)(F)C(F)(F)C(F)(F)C(F)(F)C(F)(F)C(F)(F)C(F)(F)C(F)(F)F
active: [1] 25.2 µM | [2] 38.9 µM | [3] 56 µM | [4] 46.3 µM | [5] 103 µM | [7] 36.4 µM | [8] 81.5 µM
inactive: [6]

CCCCOC(=O)c1ccccc1C(=O)OCc1ccccc1
active: [2] 48.5 µM | [7] 92.5 µM | [8] 60.3 µM
inactive: all other assays above

ClC1=C(Cl)C2(Cl)C3C(Cl)C=CC3C1(Cl)C2(Cl)Cl (centres undefined)
inactive: [5]
active: [1] 40.9 µM | [2] 99.2 µM | [3] 68.7 µM | [4] 76.8 µM | [6] 55 µM | [7] 26.7 µM | [8] 56 µM

Cc1cccc(N)c1N
active: [5] 99.9 µM | [7] 7.98 µM | [8] 14.1 µM
inactive: all other assays above
